Consider 22 molecules from PubChem BioAssay (NCATS).

Assay [1] concerns the target Rap guanine nucleotide exchange factor 3 (Homo sapiens) (UniProt O95398). In words: Confirmatory qHTS for agonist of cAMP-regulated guanine nucleotide exchange factor 3 (EPAC1) (AID 1645881).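 Also: EPAC1 catalysed release of BODIPY-GDP from Rap1B seen as fluorescence loss; 100% = effect of cAMP agonist control; nearly all actives have a fitted effect of over 75% in size.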 Background: In qHTS, concentration-response curves come from the screen itself.
Assay [2] deals with Rap guanine nucleotide exchange factor 4 (Homo sapiens) (UniProt Q8WZA2). In words: Confirmatory qHTS for agonist of cAMP-regulated guanine nucleotide exchange factor 4 (EPAC2) (AID 1645884).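 Also: nucleotide exchange releases bodipy-GDP from Rap1 and this lowers its fluorescence; % is scaled to controls: 0 for no effect and ±100 for the full control effect; nearly all actives have a fitted effect of over 65% in size.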
The target is the same in assay [3]. As to the kind of experiment: Confirmatory qHTS for antagonist of cAMP-regulated guanine nucleotide exchange factor 4 (EPAC2) (AID 1645885). Also: nearly all actives have a fitted effect of over 25% in size. Also: potency is read from the fitted curve at half-maximal effect. As to activity change, negative = inhibition: % is scaled to controls: 0 for no effect and ±100 for the full control effect.
Assay [4] deals with Rap guanine nucleotide exchange factor 3 (Homo sapiens) (UniProt O95398). In words: Counterscreen qHTS for antagonist of cAMP-regulated guanine nucleotide exchange factor 3 (EPAC1) (AID 1645888).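 Also: fluorescence loss as bound BODIPY-GDP is released from Rap1B; % of control where 0% means no effect.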 Summed up: (§1)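 Rap1B–BODIPY-GDP (250 nM) with 50 uM GDP; compounds pin-transferred to 9.74 nM–152 uM final (activator) or from 7.32 nM upwards (inhibitor). Fluorescence Ex/Em 480/540 nm read at 5 and 30 min, then after adding cAMP or buffer, at room temperature.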
A general note: Counterscreens check selectivity or assay interference.

For assay [5] the target is unchanged. As to the kind of experiment: Counterscreen qHTS for agonist of cAMP-regulated guanine nucleotide exchange factor 3 (EPAC1) (AID 1645889). Also: nearly all actives have a fitted effect of over 40% in size. Also: potency is read from the fitted curve at half-maximal effect. As to activation: % of control where 0% means no effect. Summed up:
as §1

Inconclusive results are not listed. A number with no mark means an inactive call. Active and inactive are the calls of the source. Calls follow the shape of the dose curve; as a rule, active = well fitted curve in the direction sought with a large enough effect; inconclusive = small, poorly fitted or top-dose-only effect, or another doubt; inactive = no such curve, though single readings can be large; an effect the other way counts as inactive or inconclusive.

Rap guanine nucleotide exchange factor 3 (Homo sapiens), sequence (O95398 whole entry, looked up): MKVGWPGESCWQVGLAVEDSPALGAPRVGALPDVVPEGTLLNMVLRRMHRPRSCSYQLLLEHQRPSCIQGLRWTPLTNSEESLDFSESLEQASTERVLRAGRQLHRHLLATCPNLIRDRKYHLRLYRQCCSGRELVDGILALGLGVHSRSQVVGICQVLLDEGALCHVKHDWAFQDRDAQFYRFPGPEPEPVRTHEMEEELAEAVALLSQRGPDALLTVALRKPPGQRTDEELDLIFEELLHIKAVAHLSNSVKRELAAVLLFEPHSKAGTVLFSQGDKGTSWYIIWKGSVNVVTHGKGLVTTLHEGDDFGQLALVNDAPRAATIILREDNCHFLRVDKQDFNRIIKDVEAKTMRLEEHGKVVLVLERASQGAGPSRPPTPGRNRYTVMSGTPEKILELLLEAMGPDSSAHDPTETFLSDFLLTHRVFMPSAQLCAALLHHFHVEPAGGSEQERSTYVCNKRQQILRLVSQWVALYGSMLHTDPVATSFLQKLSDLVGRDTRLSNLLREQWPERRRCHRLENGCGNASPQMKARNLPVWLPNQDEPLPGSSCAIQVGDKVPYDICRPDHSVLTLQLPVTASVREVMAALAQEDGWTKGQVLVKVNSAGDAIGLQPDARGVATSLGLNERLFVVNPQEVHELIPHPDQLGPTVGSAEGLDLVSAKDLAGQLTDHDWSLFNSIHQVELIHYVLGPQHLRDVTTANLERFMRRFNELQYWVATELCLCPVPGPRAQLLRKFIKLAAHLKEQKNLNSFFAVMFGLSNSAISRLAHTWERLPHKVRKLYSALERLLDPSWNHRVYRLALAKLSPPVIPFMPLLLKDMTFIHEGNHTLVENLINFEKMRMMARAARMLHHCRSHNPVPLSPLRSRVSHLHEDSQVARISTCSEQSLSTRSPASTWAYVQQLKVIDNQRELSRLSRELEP
Rap guanine nucleotide exchange factor 4 (Homo sapiens), sequence (Q8WZA2 whole entry, looked up): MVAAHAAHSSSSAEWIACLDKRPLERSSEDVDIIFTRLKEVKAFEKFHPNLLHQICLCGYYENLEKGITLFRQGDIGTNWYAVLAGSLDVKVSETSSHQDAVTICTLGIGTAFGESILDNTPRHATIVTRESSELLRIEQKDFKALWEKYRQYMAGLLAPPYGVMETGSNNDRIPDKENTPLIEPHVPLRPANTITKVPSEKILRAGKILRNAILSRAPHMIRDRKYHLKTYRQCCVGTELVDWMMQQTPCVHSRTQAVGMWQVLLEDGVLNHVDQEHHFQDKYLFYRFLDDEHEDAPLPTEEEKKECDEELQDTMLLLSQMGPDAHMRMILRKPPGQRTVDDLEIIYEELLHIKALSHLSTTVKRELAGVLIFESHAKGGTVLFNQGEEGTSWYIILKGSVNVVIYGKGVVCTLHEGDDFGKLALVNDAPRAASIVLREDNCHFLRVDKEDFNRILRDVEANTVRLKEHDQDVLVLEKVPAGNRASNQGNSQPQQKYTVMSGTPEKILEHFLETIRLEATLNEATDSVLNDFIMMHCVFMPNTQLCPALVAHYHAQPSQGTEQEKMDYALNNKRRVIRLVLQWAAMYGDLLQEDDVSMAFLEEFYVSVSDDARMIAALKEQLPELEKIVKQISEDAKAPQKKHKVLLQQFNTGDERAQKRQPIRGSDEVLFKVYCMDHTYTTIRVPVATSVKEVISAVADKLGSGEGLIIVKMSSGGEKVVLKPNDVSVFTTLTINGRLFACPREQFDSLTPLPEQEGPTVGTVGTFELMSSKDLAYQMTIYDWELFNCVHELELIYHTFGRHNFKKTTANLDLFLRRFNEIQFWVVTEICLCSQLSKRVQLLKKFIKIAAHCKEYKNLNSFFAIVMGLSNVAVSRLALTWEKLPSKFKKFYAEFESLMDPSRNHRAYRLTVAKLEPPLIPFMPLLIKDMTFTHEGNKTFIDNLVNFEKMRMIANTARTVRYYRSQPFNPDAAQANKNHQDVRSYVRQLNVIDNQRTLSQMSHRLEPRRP

Turning to `CC(=O)Nc1ccc(NC(=O)CNC(=O)COc2ccccc2)cc1`, the Potency entry in assay [1] and in assay [3] was “inactive” throughout. In addition, the activation in assay [2] is 14.1% [at 17.1 µM, percent relative to cAMP agonist control]; in assay [5], -0.338% [at 30.8 µM]. In assay [4], the activity change, negative = inhibition was 1.2% [at 30.8 µM].
With `CCOP(=O)(OCC)C(Cc1ccc(OC)c(OC)c1)N=C(c1ccccc1)c1ccccc1` (stereo not given), the Potency result in assay [1] and in assay [3] was “inactive” each time. In addition, the activation in assay [2] is 4.61% [at 17.1 µM, percent relative to cAMP agonist control]; in assay [5], 17.1% [at 30.8 µM]. Besides, the activity change, negative = inhibition in assay [4] is -11.3% [at 30.8 µM].
On to `Cn1cc(S(=O)(=O)Nc2cccc(F)c2)c(=O)n(C)c1=O`, for which the Potency entry in assay [1] and in assay [3] was “inactive” in each case. Further, the activation was 0% [at 17.1 µM, percent relative to cAMP agonist control] in assay [2] and -7.11% [at 30.8 µM] in assay [5]. The activity change, negative = inhibition in assay [4] is -13.5% [at 30.8 µM].
As for `Cc1ccc2nc(-c3ccco3)c(Cc3cccc(Cl)c3)n2c1`, the Potency result in assay [1] and in assay [3] was “inactive” each time. Also, the activation is 2.28% [at 17.1 µM, percent relative to cAMP agonist control] in assay [2] and 14.3% [at 30.8 µM] in assay [5]. Also, in assay [4], the activity change, negative = inhibition was -5.77% [at 30.8 µM].
Consider `COc1ccccc1Cc1c(-c2ccco2)nc2c(C)cc(Br)cn12`, for which the Potency result in assay [1] and in assay [3] was “inactive” in each case. Further, the activation in assay [2] was 7.54% [at 17.1 µM, percent relative to cAMP agonist control]; in assay [5], 13.2% [at 30.8 µM]. For the same molecule, the activity change, negative = inhibition in assay [4] is -14.6% [at 30.8 µM].
In the case of `COc1ccc(N=C2SC(C(=O)Nc3ccc(C(=O)O)cc3)CC(=O)N2Cc2cccs2)cc1` (stereo not given), the Potency result in assay [1] and in assay [3] was “inactive” each time. The activation is -0.227% [at 17.1 µM, percent relative to cAMP agonist control] in assay [2] and 7.24% [at 30.8 µM] in assay [5]. Also, the activity change, negative = inhibition in assay [4] is -2.18% [at 30.8 µM].
As for `Cc1ccc(-c2nnc(Nc3ccc(OCC(N)=O)cc3)c3ccccc23)cc1S(N)(=O)=O`, the Potency entry in assay [1], in assay [2], in assay [3], in assay [4] and in assay [5] was “inactive” each time.
Turning to `COc1cc(/C=N/NC(=O)c2ccccc2O)ccc1OCC(=O)Nc1ccccc1`, the Potency result in assay [1] and in assay [3] was “inactive” throughout. Further, the activation was -7.34% [at 17.1 µM, percent relative to cAMP agonist control] in assay [2] and 13.4% [at 30.8 µM] in assay [5]. For the same molecule, the activity change, negative = inhibition in assay [4] was 0.781% [at 30.8 µM].
As to `Cc1cc2nc(-c3ccco3)c(Cc3cccc(F)c3)n2c(C)c1Br`, the Potency result in assay [1] and in assay [3] was “inactive” each time. The activation is 6.3% [at 17.1 µM, percent relative to cAMP agonist control] in assay [2] and 10.5% [at 30.8 µM] in assay [5]. For the same molecule, the activity change, negative = inhibition in assay [4] was -4.32% [at 30.8 µM].
As to `Cc1ccc(-n2nnnc2SCC(=O)NCC2(N3CCOCC3)CCCCC2)cc1`, the Potency result in assay [1], in assay [2], in assay [3], in assay [4] and in assay [5] was “inactive” throughout.
Regarding `O=C(c1ccc2c(c1)CCCC2)N1CCN(c2nc3ccc(F)cc3s2)CC1`, the Potency entry in assay [1], in assay [2], in assay [3], in assay [4] and in assay [5] was “inactive” throughout.
Turning to `CCn1c(SCC(=O)Nc2sc3c(c2C(N)=O)CCC(C)C3)nnc1-c1ccco1` (stereo not given), the Potency entry in assay [1], in assay [2], in assay [3], in assay [4] and in assay [5] was “inactive” in each case.
For `O=C(O)CN1C(=O)/C(=C\C(Br)=C\c2ccccc2)SC1=S`, the Potency entry in assay [1] and in assay [3] was “inactive” throughout. Besides, the activation in assay [2] was 6.32% [at 17.1 µM, percent relative to cAMP agonist control]; in assay [5] it was 8.49% [at 30.8 µM]. For the same molecule, the activity change, negative = inhibition in assay [4] was 0.657% [at 30.8 µM].
As to `CC1=NN(c2ccc(Br)cc2)C(=O)/C1=C/c1cccs1`, the Potency entry in assay [1] and in assay [3] was “inactive” in each case. The activation in assay [2] was 4.12% [at 17.1 µM, percent relative to cAMP agonist control]. The activity change, negative = inhibition in assay [4] was 29.1% [at 30.8 µM]. In addition, the Potency in assay [5] is 14.1 µM (active).
Consider `N#Cc1c(-c2ccccc2)c(C#N)c2nc3ccccc3n2c1N`, for which the Potency entry in assay [1], in assay [2], in assay [4] and in assay [5] was “inactive” each time. In addition, the Potency in assay [3] was 84.9 µM (active).
As to `CC1(Cc2ccc(OC(F)(F)F)cc2)C(=O)Nc2ccc(OC(F)(F)F)cc21` (stereo not given), the Potency entry in assay [1] and in assay [3] was “inactive” throughout. The activation in assay [2] is -11.8% [at 17.1 µM, percent relative to cAMP agonist control]; in assay [5] it was 35.9% [at 30.8 µM]. For the same molecule, the activity change, negative = inhibition in assay [4] was -17.3% [at 30.8 µM].
`Cc1nn(CCc2nn[nH]n2)c2nc(-c3ccc(Br)cc3)cc(C(F)(F)F)c12`: the Potency result in assay [1], in assay [2], in assay [3], in assay [4] and in assay [5] was “inactive” each time.
As to `Cc1cccc2sc(N(CCCN(C)C)C(=O)CCS(=O)(=O)c3ccccc3)nc12`, the Potency result in assay [1], in assay [2], in assay [3], in assay [4] and in assay [5] was “inactive” each time.
Take `COc1cc(/C=C2/NC(=O)NC2=O)cc(Br)c1OCc1ccc(C(=O)O)cc1`: the Potency entry in assay [1] and in assay [3] was “inactive” throughout. The activation in assay [2] is -3.55% [at 17.1 µM, percent relative to cAMP agonist control]; in assay [5], 11.1% [at 30.8 µM]. For the same molecule, the activity change, negative = inhibition in assay [4] was -4.68% [at 30.8 µM].
Take `Oc1c(C(Nc2nccs2)c2ccc(C(F)(F)F)cc2)ccc2cccnc12` (stereo not given): the Potency entry in assay [1] and in assay [3] was “inactive” each time. For the same molecule, the activation in assay [2] was -2.43% [at 17.1 µM, percent relative to cAMP agonist control]; in assay [5], 3.72% [at 30.8 µM]. In addition, the activity change, negative = inhibition in assay [4] is -18% [at 30.8 µM].
Turning to `COc1ccc(NC(=O)CSc2nc3sc4c(c3c(=O)n2-c2ccc(OC)cc2)CCN(C)C4)cc1`, the Potency result in assay [1] and in assay [3] was “inactive” each time. Further, the activation in assay [2] is -8.15% [at 17.1 µM, percent relative to cAMP agonist control]; in assay [5], 31.5% [at 30.8 µM]. The activity change, negative = inhibition in assay [4] is -8.97% [at 30.8 µM].
As for `O=C(CSc1nc(-c2ccc(F)cc2)nc2ccc(F)cc12)Nc1cccc(C(=O)O)c1`, the Potency entry in assay [1], in assay [2], in assay [3], in assay [4] and in assay [5] was “inactive” in each case.
